# Test results reported in publication PMC7862700, “An all-to-all approach to the identification of sequence-specific readers for epigenetic DNA modifications on cytosine”.
# What was measured:
# Test in all cases: DAPPL (digital affinity profiling via proximity ligation, sequencing); 10 mM Tris-HCl pH 7.5, 50 mM NaCl, 1 mM DTT, 4% glycerol, room temperature, 30 min; GST-TFs on glutathione beads, 16-mer random dsDNA library, 0.1% formaldehyde crosslink after washing; high values mean tight binding
# Settings in all cases: protein: recombinant; tags: N-terminal GST; dsDNA, one strand shown
# [1] = target: T1, FLI1 (Homo sapiens, UniProt Q01543 1-452)
# T1 sequence: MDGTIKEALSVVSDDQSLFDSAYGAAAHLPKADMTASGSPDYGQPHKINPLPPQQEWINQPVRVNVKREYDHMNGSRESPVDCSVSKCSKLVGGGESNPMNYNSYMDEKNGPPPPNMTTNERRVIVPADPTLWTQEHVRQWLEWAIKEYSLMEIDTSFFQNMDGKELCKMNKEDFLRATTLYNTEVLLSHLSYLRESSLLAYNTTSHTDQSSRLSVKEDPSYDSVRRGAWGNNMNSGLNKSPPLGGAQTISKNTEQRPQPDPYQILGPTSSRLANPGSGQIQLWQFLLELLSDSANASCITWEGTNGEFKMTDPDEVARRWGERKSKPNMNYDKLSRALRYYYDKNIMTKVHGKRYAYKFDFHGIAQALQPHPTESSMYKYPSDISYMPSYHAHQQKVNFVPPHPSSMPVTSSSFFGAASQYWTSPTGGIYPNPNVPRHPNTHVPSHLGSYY
# Outline: (§1)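 The binding signal reported is, for every hexamer, its read frequency for a factor over its read frequency for the tag-only sample. Reads came from pools of yeast-expressed, GST-fused human transcription factors on glutathione beads, barcoded with DNA and mixed with that sample, which were incubated with 200 nmole of a random double-stranded 16-mer DNA library in Tris/NaCl/DTT/glycerol buffer at room temperature for 30 min. After washing, the pools were crosslinked with 0.1% formaldehyde, proximity-ligated with BsaI/T4 ligase for 1 h at 37 °C, PCR-amplified and sequenced on an Illumina NextSeq500.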
# [2] = target: T2, ELK1 (Homo sapiens, UniProt P19419 1-428)
# T2 sequence: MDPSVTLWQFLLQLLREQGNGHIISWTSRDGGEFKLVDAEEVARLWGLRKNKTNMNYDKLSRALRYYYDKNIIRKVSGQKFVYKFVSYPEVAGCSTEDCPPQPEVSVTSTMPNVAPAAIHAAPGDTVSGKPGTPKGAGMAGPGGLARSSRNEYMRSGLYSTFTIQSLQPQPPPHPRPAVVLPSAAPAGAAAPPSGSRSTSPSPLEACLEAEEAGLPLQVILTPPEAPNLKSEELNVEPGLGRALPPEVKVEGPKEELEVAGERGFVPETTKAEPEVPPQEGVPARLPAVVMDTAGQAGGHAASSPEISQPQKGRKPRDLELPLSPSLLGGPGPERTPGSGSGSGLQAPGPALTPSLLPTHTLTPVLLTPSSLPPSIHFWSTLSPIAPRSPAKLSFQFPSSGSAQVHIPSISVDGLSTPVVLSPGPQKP
# Outline: as §1
# [3] = target: ELF1 (Homo sapiens, UniProt P32519 1-619)
# Outline: as §1
# [4] = target: T3, EHF (Homo sapiens, UniProt Q9NZC4 1-300)
# T3 sequence: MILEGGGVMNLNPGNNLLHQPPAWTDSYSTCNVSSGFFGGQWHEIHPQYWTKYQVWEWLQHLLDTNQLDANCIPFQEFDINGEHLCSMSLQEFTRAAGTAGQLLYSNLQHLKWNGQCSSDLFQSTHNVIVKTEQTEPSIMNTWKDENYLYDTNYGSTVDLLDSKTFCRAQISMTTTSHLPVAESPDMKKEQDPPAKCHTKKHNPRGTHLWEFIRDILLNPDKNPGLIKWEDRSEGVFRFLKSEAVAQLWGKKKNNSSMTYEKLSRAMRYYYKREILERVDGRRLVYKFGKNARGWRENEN
# Outline: as §1
# [5] = target: SPIB (Homo sapiens, UniProt Q01892 1-262)
# Outline: as §1
# [6] = target: T4, ELK3 (Homo sapiens, UniProt P41970 1-407)
# T4 sequence: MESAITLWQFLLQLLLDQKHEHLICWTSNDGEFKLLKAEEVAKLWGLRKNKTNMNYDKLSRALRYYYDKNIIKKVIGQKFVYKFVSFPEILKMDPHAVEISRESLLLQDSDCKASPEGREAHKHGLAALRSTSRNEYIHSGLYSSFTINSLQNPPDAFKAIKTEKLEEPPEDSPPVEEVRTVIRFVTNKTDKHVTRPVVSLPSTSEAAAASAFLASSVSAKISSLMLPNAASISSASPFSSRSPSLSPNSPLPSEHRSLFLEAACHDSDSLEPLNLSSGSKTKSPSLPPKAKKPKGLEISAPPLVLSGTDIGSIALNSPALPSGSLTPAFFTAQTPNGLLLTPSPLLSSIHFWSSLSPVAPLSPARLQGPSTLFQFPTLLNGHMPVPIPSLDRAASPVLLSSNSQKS
# Outline: as §1
# [7] = target: T5, FEV (Homo sapiens, UniProt Q99581 1-238)
# T5 sequence: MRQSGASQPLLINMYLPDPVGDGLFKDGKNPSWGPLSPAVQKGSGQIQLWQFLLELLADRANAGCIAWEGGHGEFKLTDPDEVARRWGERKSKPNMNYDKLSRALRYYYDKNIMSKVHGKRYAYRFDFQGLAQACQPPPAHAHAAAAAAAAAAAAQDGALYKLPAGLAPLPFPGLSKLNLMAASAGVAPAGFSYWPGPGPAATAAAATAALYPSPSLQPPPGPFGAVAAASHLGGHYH
# Outline: as §1
# [8] = target: ETV5 (Homo sapiens, UniProt P41161 1-510)
# Outline: as §1
# [9] = target: T6, SPIC (Homo sapiens, UniProt Q8N5J4 1-248)
# T6 sequence: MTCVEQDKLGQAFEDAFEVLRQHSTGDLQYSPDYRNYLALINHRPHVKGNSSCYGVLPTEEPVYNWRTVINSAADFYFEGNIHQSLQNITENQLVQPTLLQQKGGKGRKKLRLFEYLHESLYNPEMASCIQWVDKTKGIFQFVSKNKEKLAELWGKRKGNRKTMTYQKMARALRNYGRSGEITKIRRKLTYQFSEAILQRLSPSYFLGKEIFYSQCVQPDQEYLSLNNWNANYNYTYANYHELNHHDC
# Outline: as §1
# [10] = target: ELF4 (Homo sapiens, UniProt Q99607 1-663)
# Outline: as §1
# [11] = target: ETV1 (Homo sapiens, UniProt P50549 1-477)
# Outline: as §1
# [12] = target: T7, ERF (Homo sapiens, UniProt P50548 1-548)
# T7 sequence: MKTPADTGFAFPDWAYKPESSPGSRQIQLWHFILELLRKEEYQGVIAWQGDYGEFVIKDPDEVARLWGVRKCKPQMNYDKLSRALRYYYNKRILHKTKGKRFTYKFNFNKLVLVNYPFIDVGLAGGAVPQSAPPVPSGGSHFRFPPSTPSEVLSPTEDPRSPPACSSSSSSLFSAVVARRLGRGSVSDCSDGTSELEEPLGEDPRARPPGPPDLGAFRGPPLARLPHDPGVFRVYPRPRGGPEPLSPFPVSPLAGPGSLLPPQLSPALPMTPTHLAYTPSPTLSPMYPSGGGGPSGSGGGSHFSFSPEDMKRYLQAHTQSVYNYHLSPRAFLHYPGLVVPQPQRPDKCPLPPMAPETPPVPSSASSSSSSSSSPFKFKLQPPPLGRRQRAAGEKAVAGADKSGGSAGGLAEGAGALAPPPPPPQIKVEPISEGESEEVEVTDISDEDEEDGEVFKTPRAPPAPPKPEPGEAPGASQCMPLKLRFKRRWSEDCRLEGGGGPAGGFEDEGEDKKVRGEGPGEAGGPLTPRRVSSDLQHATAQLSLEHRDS
# Outline: as §1
# [13] = target: T8, ETV3L (Homo sapiens, UniProt Q6ZN32 1-361)
# T8 sequence: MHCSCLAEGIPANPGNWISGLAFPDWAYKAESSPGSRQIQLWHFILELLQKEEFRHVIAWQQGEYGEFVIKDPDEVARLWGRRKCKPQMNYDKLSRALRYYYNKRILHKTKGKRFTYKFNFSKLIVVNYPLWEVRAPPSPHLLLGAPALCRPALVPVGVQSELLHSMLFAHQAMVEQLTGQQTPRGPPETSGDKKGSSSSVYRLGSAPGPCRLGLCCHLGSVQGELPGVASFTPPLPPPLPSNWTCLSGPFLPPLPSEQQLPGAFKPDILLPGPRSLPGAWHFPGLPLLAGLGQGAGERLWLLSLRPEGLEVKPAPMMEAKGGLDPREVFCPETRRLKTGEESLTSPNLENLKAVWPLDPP
# Outline: as §1
# [14] = target: T9, ETS2 (Homo sapiens, UniProt P15036 1-469)
# T9 sequence: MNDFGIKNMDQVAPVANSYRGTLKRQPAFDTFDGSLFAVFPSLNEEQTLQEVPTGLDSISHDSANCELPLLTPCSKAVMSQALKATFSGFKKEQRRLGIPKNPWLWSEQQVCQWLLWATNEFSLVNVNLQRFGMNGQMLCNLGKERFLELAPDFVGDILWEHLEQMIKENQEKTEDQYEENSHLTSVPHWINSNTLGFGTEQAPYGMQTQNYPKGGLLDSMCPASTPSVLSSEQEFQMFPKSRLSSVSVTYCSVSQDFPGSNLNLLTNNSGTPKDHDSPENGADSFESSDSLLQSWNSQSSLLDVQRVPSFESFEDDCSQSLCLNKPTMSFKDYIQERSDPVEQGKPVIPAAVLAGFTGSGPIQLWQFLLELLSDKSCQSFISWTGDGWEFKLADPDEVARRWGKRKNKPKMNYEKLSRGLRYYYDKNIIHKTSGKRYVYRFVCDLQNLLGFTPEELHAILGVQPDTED
# Outline: as §1
# [15] = target: T10, ETV3 (Homo sapiens, UniProt P41162-2 1-143)
# T10 sequence: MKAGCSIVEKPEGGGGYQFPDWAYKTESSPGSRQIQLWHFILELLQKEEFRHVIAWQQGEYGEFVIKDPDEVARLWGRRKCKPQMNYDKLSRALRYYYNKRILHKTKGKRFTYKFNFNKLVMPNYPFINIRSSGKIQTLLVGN
# Outline: as §1
# [16] = target: ETV6 (Homo sapiens, UniProt P41212 1-452)
# Outline: as §1
# Sequence of SPIB (Q01892 whole entry): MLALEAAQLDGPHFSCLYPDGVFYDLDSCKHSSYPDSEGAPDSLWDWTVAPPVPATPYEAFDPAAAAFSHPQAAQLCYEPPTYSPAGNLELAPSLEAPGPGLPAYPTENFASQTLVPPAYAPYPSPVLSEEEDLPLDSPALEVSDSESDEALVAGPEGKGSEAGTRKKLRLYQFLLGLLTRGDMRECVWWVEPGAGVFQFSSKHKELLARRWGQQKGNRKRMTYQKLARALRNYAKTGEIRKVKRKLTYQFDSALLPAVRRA
# Sequence of ELF1 (P32519 whole entry): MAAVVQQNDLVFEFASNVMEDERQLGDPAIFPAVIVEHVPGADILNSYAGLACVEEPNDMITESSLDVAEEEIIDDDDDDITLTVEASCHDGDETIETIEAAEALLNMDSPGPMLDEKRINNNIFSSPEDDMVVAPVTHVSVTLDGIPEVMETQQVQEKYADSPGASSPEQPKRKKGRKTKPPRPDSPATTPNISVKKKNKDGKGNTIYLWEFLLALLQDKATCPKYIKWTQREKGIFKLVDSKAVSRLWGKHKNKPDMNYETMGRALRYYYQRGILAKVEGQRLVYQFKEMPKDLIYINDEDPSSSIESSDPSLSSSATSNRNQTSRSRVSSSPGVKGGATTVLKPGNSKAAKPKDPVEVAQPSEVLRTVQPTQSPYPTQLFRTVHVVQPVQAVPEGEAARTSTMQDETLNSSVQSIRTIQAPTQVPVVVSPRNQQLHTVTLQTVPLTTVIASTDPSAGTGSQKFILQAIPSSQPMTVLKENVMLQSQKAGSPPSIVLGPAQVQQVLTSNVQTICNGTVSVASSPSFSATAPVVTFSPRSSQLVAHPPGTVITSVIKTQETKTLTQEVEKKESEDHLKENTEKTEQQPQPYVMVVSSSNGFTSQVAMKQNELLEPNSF
# Sequence of ELF4 (Q99607 whole entry): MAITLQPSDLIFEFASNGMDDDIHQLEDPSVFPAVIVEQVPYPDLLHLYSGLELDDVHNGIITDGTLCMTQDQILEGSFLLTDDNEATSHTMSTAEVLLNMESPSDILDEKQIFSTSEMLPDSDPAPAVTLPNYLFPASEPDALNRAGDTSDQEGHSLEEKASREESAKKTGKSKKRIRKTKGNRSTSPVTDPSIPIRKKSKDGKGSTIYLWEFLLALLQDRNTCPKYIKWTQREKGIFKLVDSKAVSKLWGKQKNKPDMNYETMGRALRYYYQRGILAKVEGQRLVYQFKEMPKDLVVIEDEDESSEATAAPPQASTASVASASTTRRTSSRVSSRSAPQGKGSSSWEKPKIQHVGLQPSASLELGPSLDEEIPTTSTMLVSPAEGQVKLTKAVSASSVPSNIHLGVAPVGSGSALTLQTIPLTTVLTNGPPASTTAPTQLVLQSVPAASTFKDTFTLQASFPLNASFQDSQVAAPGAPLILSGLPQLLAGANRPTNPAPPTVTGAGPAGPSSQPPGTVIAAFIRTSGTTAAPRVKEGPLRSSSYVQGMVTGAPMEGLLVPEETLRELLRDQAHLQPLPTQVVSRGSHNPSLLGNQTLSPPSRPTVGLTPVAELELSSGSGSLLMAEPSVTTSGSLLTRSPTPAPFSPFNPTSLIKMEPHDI
# Sequence of ETV6 (P41212 whole entry): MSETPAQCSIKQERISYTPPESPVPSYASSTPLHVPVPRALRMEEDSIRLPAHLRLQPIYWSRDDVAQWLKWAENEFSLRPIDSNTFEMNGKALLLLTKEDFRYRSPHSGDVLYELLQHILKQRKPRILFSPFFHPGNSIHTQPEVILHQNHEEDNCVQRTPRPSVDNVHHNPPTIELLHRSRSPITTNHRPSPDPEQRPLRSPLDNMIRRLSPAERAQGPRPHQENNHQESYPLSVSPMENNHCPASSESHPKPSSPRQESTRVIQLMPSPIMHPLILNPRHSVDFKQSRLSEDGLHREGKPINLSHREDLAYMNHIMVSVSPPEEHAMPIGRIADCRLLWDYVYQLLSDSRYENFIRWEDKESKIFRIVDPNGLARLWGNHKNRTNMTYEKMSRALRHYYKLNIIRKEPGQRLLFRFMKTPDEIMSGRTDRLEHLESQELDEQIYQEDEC
# Sequence of ETV1 (P50549 whole entry): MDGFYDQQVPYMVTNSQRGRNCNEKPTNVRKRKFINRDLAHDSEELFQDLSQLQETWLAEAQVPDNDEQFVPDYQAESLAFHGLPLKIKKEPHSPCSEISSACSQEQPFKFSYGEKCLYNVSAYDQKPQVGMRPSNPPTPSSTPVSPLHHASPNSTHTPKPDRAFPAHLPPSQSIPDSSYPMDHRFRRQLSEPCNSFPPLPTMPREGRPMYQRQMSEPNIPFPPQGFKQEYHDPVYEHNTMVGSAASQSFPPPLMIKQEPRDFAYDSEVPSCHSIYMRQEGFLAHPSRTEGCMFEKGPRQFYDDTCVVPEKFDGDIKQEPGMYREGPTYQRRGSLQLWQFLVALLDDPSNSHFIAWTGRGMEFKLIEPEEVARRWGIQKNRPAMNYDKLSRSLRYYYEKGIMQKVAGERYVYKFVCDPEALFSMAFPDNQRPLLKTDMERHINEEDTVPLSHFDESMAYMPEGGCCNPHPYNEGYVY
# Sequence of ETV5 (P41161 whole entry): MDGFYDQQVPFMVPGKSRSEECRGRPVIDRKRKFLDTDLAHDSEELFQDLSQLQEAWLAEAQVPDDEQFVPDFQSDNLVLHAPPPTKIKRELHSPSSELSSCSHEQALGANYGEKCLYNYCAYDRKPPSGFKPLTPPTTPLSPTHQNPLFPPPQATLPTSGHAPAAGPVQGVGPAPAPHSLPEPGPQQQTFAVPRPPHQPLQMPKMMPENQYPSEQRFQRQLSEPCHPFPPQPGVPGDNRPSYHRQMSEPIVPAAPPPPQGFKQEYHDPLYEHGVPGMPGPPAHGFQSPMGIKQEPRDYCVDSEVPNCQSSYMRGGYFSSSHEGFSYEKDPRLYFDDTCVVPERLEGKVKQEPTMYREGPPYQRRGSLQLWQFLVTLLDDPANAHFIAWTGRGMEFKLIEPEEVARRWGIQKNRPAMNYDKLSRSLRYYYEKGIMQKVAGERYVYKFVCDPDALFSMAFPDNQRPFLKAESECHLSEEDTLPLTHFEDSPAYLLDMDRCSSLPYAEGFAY
sequence,measurement,setting,value
ACCACA,binding signal,[1],"1.05 fold enrichment (6-mer frequency, TF over GST control)"
same,binding signal,[2],"1.1 fold enrichment (6-mer frequency, TF over GST control)"
same,binding signal,[3],"1.08 fold enrichment (6-mer frequency, TF over GST control)"
same,binding signal,[4],"1.11 fold enrichment (6-mer frequency, TF over GST control)"
same,binding signal,[5],"1.04 fold enrichment (6-mer frequency, TF over GST control)"
same,binding signal,[6],"1.14 fold enrichment (6-mer frequency, TF over GST control)"
same,binding signal,[7],"1.05 fold enrichment (6-mer frequency, TF over GST control)"
same,binding signal,[8],"1.03 fold enrichment (6-mer frequency, TF over GST control)"
same,binding signal,[9],"1.1 fold enrichment (6-mer frequency, TF over GST control)"
same,binding signal,[10],"1.11 fold enrichment (6-mer frequency, TF over GST control)"
same,binding signal,[11],"1.09 fold enrichment (6-mer frequency, TF over GST control)"
same,binding signal,[12],"1.05 fold enrichment (6-mer frequency, TF over GST control)"
same,binding signal,[13],"1.16 fold enrichment (6-mer frequency, TF over GST control)"
same,binding signal,[14],"1.06 fold enrichment (6-mer frequency, TF over GST control)"
same,binding signal,[15],"1.02 fold enrichment (6-mer frequency, TF over GST control)"
same,binding signal,[16],"1.08 fold enrichment (6-mer frequency, TF over GST control)"
